According to PubChem BioAssay (Tox21):
Values joined by “and” are separate entries in the source; they are usually repeats but may differ in a detail not shown here. Identical values can stand only once. Results filed as inconclusive are left out. Unmarked numbers belong to inactive results. Active and inactive are the calls of the source. Calls follow the shape of the dose curve; as a rule, active = well fitted inhibition curve with a large enough effect in the signal ratio in the repeat runs (not every such curve was filed as active); inconclusive = weak or mixed curves; inactive = flat fitted curve, though single readings scatter; the % refers to the signal ratio.

biological target: Progesterone receptor (Homo sapiens) (UniProt P06401); assay: qHTS assay to identify small molecule antagonists of the progesterone receptor (PR) signaling pathway (AID 1346795); conditions: PR-UAS-bla HEK293T, beta-lactamase FRET ratio, 16 h; series mostly up to 92.4 µM; activity change, negative = inhibition: at the top concentration
From the text: National Center for Advancing Translational Sciences [NCATS]
NIH Chemical Genomics Center [NCGC]
U.S. Environmental Protection Agency [EPA]
National Institutes of Environmental Health Sciences [NIEHS]
National Toxicology Program [NTP]
U.S. Food and Drug Administration [FDA]
Progesterone receptor (PR), a nuclear hormone receptor, plays an important role in development, metabolic homeostasis and reproduction. […] Endocrine disrupting chemicals (EDCs) and their interactions with steroid hormone receptors like PR causes disruption of normal endocrine function. To identify the compounds that inhibit PR signaling, a PR-UAS-bla GripTite cell line i.e. PR-UAS-bla HEK293T (Invitrogen, Carlsbad, CA, USA) containing a beta-lactamase reporter gene under the control of an Upstream Activator Sequence (UAS) was used to screen Tox21 10K compound library.
Tox21 Assay Protocol Summary:
PR-UAS-bla HEK293T cells were dispensed at 3,000 cells/4 uL of assay medium containing 2% charcoal stripped FBS per well into black wall/clear-bottom 1536-well plates using a Multidrop Combi (ThermoFisher Scientific, Waltham, MA) dispenser. After the assay plates were incubated at a 37C and 5% CO2 for 6 hr, 23 nL of compounds dissolved in DMSO, positive controls or DMSO only was transferred to the assay plate by a Pintool station (Kalypsys, San Diego, CA), followed by addition of 1 uL (1nM as final concentration) of Promegestone (R5020) in assay medium using a BioRAPTR FRD (Flying Reagent Dispenser, Aurora Discovery, San Diego, CA). The plates were incubated at 37C and 5% CO2 for 16 hr. Then 1 uL of LiveBLAzer B/G FRET substrate was added using a FRD. After the plates were incubated at room temperature for 2 hours, fluorescence intensity was measured by an Envision plate reader (PerkinElmer, Shelton, CT).
% is scaled to controls: 0 for no effect and ±100 for the full control effect; potency is read from the fitted curve at half-maximal effect.

Progesterone receptor (Homo sapiens), sequence (P06401 whole entry, looked up): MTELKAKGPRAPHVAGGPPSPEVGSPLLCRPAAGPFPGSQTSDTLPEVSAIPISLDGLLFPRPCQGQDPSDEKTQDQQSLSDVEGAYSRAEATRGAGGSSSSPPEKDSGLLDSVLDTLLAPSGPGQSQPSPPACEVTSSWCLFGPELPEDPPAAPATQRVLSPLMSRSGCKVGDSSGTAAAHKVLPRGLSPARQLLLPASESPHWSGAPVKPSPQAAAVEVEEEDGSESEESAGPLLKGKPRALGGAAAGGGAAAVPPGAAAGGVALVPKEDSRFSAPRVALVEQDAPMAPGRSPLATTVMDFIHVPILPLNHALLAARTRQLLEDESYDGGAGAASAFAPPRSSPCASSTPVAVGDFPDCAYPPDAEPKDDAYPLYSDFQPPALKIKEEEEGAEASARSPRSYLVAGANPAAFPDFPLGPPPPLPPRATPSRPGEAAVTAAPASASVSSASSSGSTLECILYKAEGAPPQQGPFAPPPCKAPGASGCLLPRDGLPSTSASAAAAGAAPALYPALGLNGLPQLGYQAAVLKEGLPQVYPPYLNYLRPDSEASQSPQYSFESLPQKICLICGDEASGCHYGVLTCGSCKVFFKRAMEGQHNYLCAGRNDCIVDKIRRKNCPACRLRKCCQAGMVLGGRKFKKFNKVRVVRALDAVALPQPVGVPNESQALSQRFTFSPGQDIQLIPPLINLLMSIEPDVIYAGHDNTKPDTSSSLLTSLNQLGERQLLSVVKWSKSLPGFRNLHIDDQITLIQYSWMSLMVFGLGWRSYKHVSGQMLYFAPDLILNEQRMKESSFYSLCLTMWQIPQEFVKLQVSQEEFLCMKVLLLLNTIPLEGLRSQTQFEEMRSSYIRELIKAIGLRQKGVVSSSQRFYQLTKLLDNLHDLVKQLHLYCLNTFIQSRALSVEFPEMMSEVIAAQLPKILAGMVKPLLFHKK

Row | SMILES | Potency | activity change, negative = inhibition
1 | CC(NCCC(c1ccccc1)c1ccccc1)c1ccccc1 (stereo not given) | 29.8 µM (active) | –
2 | C=C(C)C(=O)OCCC[Si](Cl)(Cl)Cl | – | -3.28%
3 | CC1(C)COCN1 | – | 1.92%
4 | CCCCCCCC(C)=O | – | 2.12%
5 | CNC(=O)c1cc(Oc2ccc(NC(=O)Nc3ccc(Cl)c(C(F)(F)F)c3)cc2)ccn1 | 11.9 µM (active) | –
6 | CC(=O)Oc1ccc(C2(c3ccc(OC(C)=O)cc3)C(=O)Nc3ccccc32)cc1 | – | -23.1% [at 42.5 µM]
7 | CCN(CC)CCOC(=O)C1(C2CCCCC2)CCCCC1 | – | 5.05% [at 42.5 µM]
8 | COc1cccc(OC)c1O | – | -3.2%
9 | O=C(Oc1ccccc1)c1cccc(C(=O)Oc2ccccc2)c1 | 25.7 µM (active) | –
10 | OCCCCl | – | 1.82%
11 | C=CC(=O)OCCN(CC)CC | – | 6.17%
12 | Cc1ccc(-n2[nH]c(C)c(N=Nc3cccc(-c4cccc(C(=O)O)c4)c3O)c2=O)cc1C | 18.8 µM (active) | –
13 | CCN(CC)CCSC(=O)C(c1ccccc1)c1ccccc1 | – | -9.07% [at 42.5 µM]
14 | Cc1cc(C)c(C=O)c(C)c1 | – | 0.887%
15 | CCC1CCCCC1 | – | -1.58%
16 | CCCCN(C)C | – | 1.67%
17 | CCO[Si](CCCSSSSCCC[Si](OCC)(OCC)OCC)(OCC)OCC | – | -7.19%
18 | C=CC/C=C/C/C=C/C/C=C/C | – | 4.03%
19 | NCCCCCCNCCCCCCN | – | 3.07%
20 | S=C(SSSSSSC(=S)N1CCCCC1)N1CCCCC1 | 13.4 µM (active) | –

Row | SMILES | Potency | activity change, negative = inhibition
21 | CCOB(OCC)OCC | – | 4.31%
22 | CC(C)(C)c1n[nH]c(=O)n(N)c1=O | – | 4.29%
23 | CCCCCCCCCCCCCc1ccccc1 | – | 2.94% [at 42.5 µM]
24 | Cc1nc(Nc2ncc(C(=O)Nc3c(C)cccc3Cl)s2)cc(N2CCN(CCO)CC2)n1 | 13.3 µM (active) | –
25 | Cc1cc2c(C(C)C)c(O)c(O)c(C=O)c2c(O)c1-c1c(C)cc2c(C(C)C)c(O)c(O)c(C=O)c2c1O | 13.3 µM (active) | –
26 | CCOC(=O)N1CCC(=C2c3ccc(Cl)cc3CCc3cccnc32)CC1 | 13.7 µM (active) | –
27 | CO[Si](CCCNCCNCCN)(OC)OC | – | 0.15%
28 | CCCCCCOc1ccc(O)cc1 | 13.7 µM (active) | –
29 | c1cc[nH]c1 | – | -0.433%
30 | O=C1NC2CCCCN2C12CCN(CCCN1c3ccccc3CCc3ccc(Cl)cc31)CC2 (stereo not given) | 26.6 µM (active) | –
31 | Cn1cnc2ncnc(N)c21 | – | 2.36% [at 42.5 µM]
32 | CCCCCCCOC(=O)c1ccc(O)cc1 | 24.4 µM (active) and 38.6 µM (active) | –
33 | Cc1cc(=O)[nH]c(=O)[nH]1 | – | 0.0229%
34 | O=Cc1ccc(F)cc1 | – | 11.1%
35 | COc1cccc(O)c1 | – | -0.555%
36 | CCCC(O)C(O)CO (stereo not given) | – | -1.14%
37 | CC(C)(c1cc(Br)c(OCCO)c(Br)c1)c1cc(Br)c(OCCO)c(Br)c1 | 5.33 µM (active) | –
38 | O=C(Nc1ccc(Cl)c(Cl)c1)c1cc(Cl)cc(Cl)c1O | 4.86 µM (active) | –
39 | CC1(C)C(=O)N(CO)C(=O)N1CO | – | 0%
40 | CCOC(=O)[C@@](C)(N)Cc1ccc(O)c(O)c1 | – | -1.2% [at 42.5 µM]
